# Results filed as inconclusive are left out. A call without a number means that no potency is given here. Activity calls are given as the source filed them. The call rests on the fitted dose curve; in most records, active means well fitted inhibition curve with a large enough effect; inconclusive means small, poorly fitted or top-dose-only effect; inactive means flat fitted curve, though single readings scatter.
# Tested on: CP203
# Experiment: qHTS profiling for inhibitors of Plasmodium falciparum proliferation (AID 504749); further: nearly all actives have a fitted effect of over 60% in size
# Settings: P. falciparum in erythrocytes, SYBR Green DNA, 72 h; series mostly up to 28.7 µM
# From the text: NIH National Institute of Allergy and Infectious Diseases [NIAID] NIH Chemical Genomics Center [NCGC] MLPCN Grant: None Assay Provider: Xinzhuan Su, NIAID NCGC Assay Overview: Plasmodium falciparum is a virulent malarial parasite that kills 1-2 million people worldwide each year. Transmitted by mosquitoes, the sporozoite form of the parasite enters the blood stream to infect hepatocytes, where they become merozoites that infect red blood cells (erythrocytes). Within erythrocytes, merozoites begin a […] cycle of growth and division, after which the parasite is released to infect new red blood cells. Gametocytes, which form within erythrocytes as well, circulate in the bloodstream and are ingested by the mosquito, thereby completing the life cycle. To profile malarial isolates for differential chemical responses and to identify inhibitors of malarial growth, an assay that measures P. falciparum growth and replication within erythrocytes was employed. This assay uses a DNA binding fluorescent dye (SYBR Green) to detect parasite DNA following cell lysis. Because mature erythrocytes lack DNA, only Plasmodium-derived DNA is detected.
# NCGC Assay Protocol Summary: The SYBR Green viability assay was adapted from a method described previously (Plouffe et al., 2008). For screening 3 ul culture medium was dispensed into 1536 well black clear bottom plates (Aurora Biotechnologies) using a Multidrop Combi (Thermo Fisher Scientific Inc.), 23 nL compounds in DMSO were added by a pin tool (Kalypsys), and 5 ul of erythrocytes infected with P. falciparum (0.3% parasitemia, 2.5% hematocrit final concentration) were added. The plates were incubated at 37 C in a humidified incubator in 5% CO2 for 72 h, and 2 ul lysis buffer (20 mM Tris HCl, 10 mM EDTA, 0.16% saponin, 1.6% triton X, 10X SYBR Green I supplied as 10,000X […] by Invitrogen) was added to each well. The plates were mixed for 25 sec with gentle shaking and incubated overnight at room temperature in the dark. The following morning, fluorescence intensity at 485(14) nm excitation and 535(25) nm emission wavelengths was measured on an EnVision (Perkin Elmer) plate reader. Plate reads were normalized relative to the control inhibitor (0.29 uM artemisinin) and vehicle (DMSO) wells present on each plate and then corrected by an algorithm using vehicle-only control plates at the beginning and end of the compound plate stack.
# Potency means the concentration at half of the fitted maximal effect.
row,SMILES,Potency
1,C=C1CC[C@@]2(O)[C@H]3Cc4ccc(O)c5c4[C@@]2(CCN3CC2CC2)[C@H]1O5,inactive
2,NCC1(CC(=O)O)CCCCC1,inactive
3,CC1OC(C)OC(C)O1 (stereo not given),inactive
4,NN=C(N)N,inactive
5,CC[N+]1(C)CCCC(OC(=O)C(O)(c2ccccc2)c2ccccc2)C1 (stereo not given),inactive
6,CCC1(C2=NCCN2)Cc2ccccc2O1 (stereo not given),10.7 µM (active)
7,COc1ccccc1N1CCNCC1,inactive
8,N#CC(C#N)=Cc1ccc(O)c(O)c1,inactive
9,C[C@]12C/C(=C/O)C(=O)C[C@@H]1CC[C@@H]1[C@@H]2CC[C@@]2(C)[C@H]1CC[C@]2(C)O,inactive
10,Clc1cccc(N2CCNCC2)c1,inactive
11,Nc1ccncc1,inactive
12,NCC(O)c1ccc(O)cc1 (stereo not given),inactive
13,O=C(NC(O)C(Cl)(Cl)Cl)NC(O)C(Cl)(Cl)Cl (stereo not given),inactive
14,Clc1ccc(COC(Cn2ccnc2)c2ccc(Cl)cc2Cl)cc1 (stereo not given),4.26 µM (active)
15,NCC(CC(=O)O)c1ccc(Cl)cc1 (stereo not given),inactive
16,O=C(O)c1ccc2[nH]cc(CCCCN3CC=C(c4ccccc4)CC3)c2c1,inactive
17,Cn1c(CCCC(=O)O)nc2cc(N(CCCl)CCCl)ccc21,inactive
18,CCOC(=O)C1(c2ccccc2)CCN(CCC(C#N)(c2ccccc2)c2ccccc2)CC1,4.78 µM (active)
19,CCOP(=S)(OCC)Oc1cc(C)nc(C(C)C)n1,inactive
20,Cc1ncc(CNC(=O)N(CCCl)N=O)c(N)n1,inactive

row,SMILES,Potency
1,CCN(C(C)=O)c1cccc(-c2ccnc3c(C#N)cnn23)c1,inactive
2,CN1C(=S)CN=C(c2ccccc2)c2cc(Cl)ccc21,inactive
3,OCCOc1ccccc1,inactive
4,CN(C)CCc1ccc(O)cc1,inactive
5,CCC(COC(=O)c1cc(OC)c(OC)c(OC)c1)(c1ccccc1)N(C)C (stereo not given),inactive
6,CC(C)(C)CC(C)(C)c1ccc(O)cc1,inactive
7,C#CCOC(C(=O)OCCN(C)C)(c1ccccc1)c1ccccc1,inactive
8,O=C1NCN(c2ccccc2)C12CCN(CC1COc3ccccc3O1)CC2 (stereo not given),inactive
9,Cc1ccc(-c2nc3ccc(C)cn3c2CC(=O)N(C)C)cc1,inactive
10,CCCC1CCCCN1 (stereo not given),inactive
11,CC(C)=CC1C(C(=O)OCc2cccc(Oc3ccccc3)c2)C1(C)C (stereo not given),inactive
12,FC(F)(F)c1cccc(C2=CCN(CCc3ccc4ccccc4c3)CC2)c1,inactive
13,CCC(C(N)=O)N1CCCC1=O (stereo not given),inactive
14,NCCc1cc(O)c(O)cc1O,inactive
15,Fc1ccc(C(OCCN2CCN(CCCc3ccccc3)CC2)c2ccc(F)cc2)cc1,12 µM (active)
16,CC(=O)[C@H]1CC[C@H]2[C@@H]3CC[C@H]4C[C@H](O)CC[C@]4(C)[C@H]3C(=O)C[C@]12C,inactive
17,O=c1[nH]c2ccccc2n1C1CCN(CCCC(c2ccc(F)cc2)c2ccc(F)cc2)CC1,inactive
18,COc1ccc(C(=O)c2c(C)n(CCN3CCOCC3)c3ccccc23)cc1,inactive
19,CCCC(C)(COC(N)=O)COC(=O)NC(C)C (stereo not given),inactive
20,CC[C@@H](CO)NC(=O)[C@@H]1C=C2c3cccc4[nH]cc(c34)C[C@H]2N(C)C1,inactive

# Source: PubChem BioAssay (NCATS)
